Screening results deposited in PubChem BioAssay by National Center for Advancing Translational Sciences (NCATS).
Shown are actives, neighbours in structure and some others; about 8.5% of the full set was active somewhere.
NPSR antagonist = qHTS Assay for Antagonists of the Neuropeptide S Receptor: cAMP Signal Transduction; Q6W5P4; Potency, µM (doses to about 38.3 µM), actives largely listed as inhibitors; 220,000 compounds, 1% hits; CHO-NPSR cells, cAMP TR-FRET, antagonist mode; active means well fitted curve in the direction sought with a large enough effect; inconclusive means small, poorly fitted or top-dose-only effect, or another doubt; inactive means no such curve, though single readings can be large; an effect the other way counts as inactive or inconclusive; further: nearly all actives have a fitted effect of over 50% in size
KDM4E inh = qHTS Assay for Inhibitors of Human Jumonji Domain Containing 2E (JMJD2E); JMJD2E catalytic domain, FDH-coupled NADH fluorescence (FDH is formaldehyde dehydrogenase); AID 2147, 2009; 230,000 compounds, 1.6% hits; Potency, µM (highest dose often 57.1 µM), most hits filed as inhibitors; further: nearly all actives have a fitted effect of over 50% in size
GoLoco inh red = qHTS Assay for Inhibitors of RGS12 GoLoco Motif Activity (Red Fluorophore). Guanine nucleotide-binding protein G(i) subunit alpha-1 (Homo sapiens), P63096. Gai1:RGS12 GoLoco peptide FP, rhodamine, 10 min. Potency, µM (top dose mostly 61.6 µM), most hits filed as inhibitors. 230,000 compounds, 0.44% hits; active means well fitted inhibition curve with a large enough effect, not every such curve was filed as active; inactive means no such curve, though single readings can be large or run the other way; further: nearly all actives have a fitted effect of over 30% in size
Target sequence (P63096 whole entry, looked up): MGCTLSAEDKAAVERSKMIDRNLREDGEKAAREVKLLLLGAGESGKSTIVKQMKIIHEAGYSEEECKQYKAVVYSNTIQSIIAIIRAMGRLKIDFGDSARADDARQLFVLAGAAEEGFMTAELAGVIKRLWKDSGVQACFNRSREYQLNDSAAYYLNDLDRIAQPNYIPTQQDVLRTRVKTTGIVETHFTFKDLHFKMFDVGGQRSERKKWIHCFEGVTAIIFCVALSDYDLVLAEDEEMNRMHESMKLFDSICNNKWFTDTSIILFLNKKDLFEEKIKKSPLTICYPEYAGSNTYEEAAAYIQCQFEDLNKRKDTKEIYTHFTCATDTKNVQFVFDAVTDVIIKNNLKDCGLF
Sfp inh = qHTS Assay for Inhibitors of Bacillus subtilis Sfp phosphopantetheinyl transferase (PPTase) | 4'-phosphopantetheinyl transferase ffp (Bacillus subtilis), Q9F4F7 | Biochemical Sfp PPTase activity, qHTS | Potency, µM, hits mostly inhibitors | 310,000 compounds, 3.5% hits; active means well fitted curve in the direction sought with a large enough effect; inconclusive means small, poorly fitted or top-dose-only effect, or another doubt; inactive means no such curve, though single readings can be large; an effect the other way counts as inactive or inconclusive;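 further: the enzyme is Sfp with the accession as filed and its product quenches rhodamine fluorescence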
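Step 1, compound plus 15 nM Sfp-PPTase, 15 min, room temperature. Step 2, add rhodamine-CoA (5 uM) and BHQ-2-YbbR (12.5 uM). Step 3, read 525/598 nm fluorescence at 0 and 30 min.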
ALDH1A1 block = qHTS Assay for Inhibitors of Aldehyde Dehydrogenase 1 (ALDH1A1) | Aldehyde dehydrogenase 1A1 (Homo sapiens), P00352 | Purified ALDH1A1, NADH fluorescence, propionaldehyde substrate | Potency, µM (titrated, usually from 75.3 µM), hits mostly inhibitors | 220,000 compounds, 7.3% hits
Coupling enz = qHTS Assay for Inhibitors of Fructose-1,6-bisphosphate Aldolase from Giardia Lamblia: Coupling assay counterscreen; coupling enzyme system counterscreen, AmpLite Red fluorescence; activity change, negative = inhibition, % at 58.2 µM, hits read low; 290,000 compounds, 0.67% hits; AID 2472, 2010; in the data active means activity change below about -30%
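Coupling enzymes only (glyceraldehyde-3-phosphate) + compound, at 57.5 uM final, 10 min RT; add substrate/coupling/AmpLite Red mix, 20 min RT; fluorescence ex 525/em 598 nm. Actives flag coupling-system interference.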
Numbers stand for hits; – = inactive; ? = inconclusive; · = no result given; [ ] = remark or other dose. Unless noted, the call rests on the fitted dose curve; in most records, active means well fitted inhibition curve with a large enough effect (not every such curve was filed as active); inconclusive means small, poorly fitted or top-dose-only effect, or another doubt; inactive means no such curve, though single readings can be large or run the other way.

SMILES | NPSR antagonist | KDM4E inh | GoLoco inh red | Sfp inh | ALDH1A1 block | Coupling enz
OCCNC(=S)NCCc1ccccc1 | – | – | – | – | – | –
NS(=O)(=O)c1ccc(NC(=S)N2CCC(Cc3ccccc3)CC2)cc1 | · | · | · | 22.4µM | · | –
NC(=O)C1CCN(C(=O)c2cc3n(n2)C(C(F)(F)F)CC(c2ccco2)N3)CC1 (configuration not stated) | – | ? | – | – | 12µM | –
Cc1ccc2cc(CN(Cc3ccc4c(c3)OCO4)Cc3nnnn3Cc3ccco3)c(=O)[nH]c2c1C | ? | ? | – | 22.4µM | ? | –
Cc1ccc(OCC(=O)N/N=C/c2ccncc2)cc1C | – | – | – | – | – | –
COc1cc(O)oc1C=Nc1ccc(Cl)cc1 | – | – | – | – | ? | –
COc1cccc(COCC(O)CN2CCC(C(N)=O)CC2)c1 (configuration not stated) | · | · | · | – | · | –
COc1ccc(Cc2nnc(N)s2)cc1 | – | – | – | ? | ? | –
Cc1c(NC(=O)COC(=O)COc2ccc(Nc3ccccc3)cc2)c(=O)n(-c2ccccc2)n1C | – | – | – | – | 22µM | –
Nc1c(O)ccc2c1C(=O)c1ccccc1C2=O | 10µM | – | – | – | ? | –
CC(C)COc1ncnc2c1sc1nc3c(cc12)COC(C)(C)C3 | – | – | – | – | · | –
O=C(Nc1ccccc1OC(F)F)c1cccc(S(=O)(=O)N2CCCC2)c1 | · | · | · | – | · | –
COC(=O)c1c(-c2ccc3ccccc3c2)csc1NC(=O)Cc1ccc(OC)c(OC)c1 | – | ? | – | – | – | –
Cc1ccc(N/C(N)=N/c2nc3c(c(=O)[nH]2)CCCC3)c(C)c1 | – | – | – | – | – | –
Cc1ccccc1OCC(=O)N/N=C/c1ccco1 | – | – | – | – | – | –
Cc1ccc(-n2nnnc2SCC(=O)c2ccc3c(c2)NC(=O)CO3)c(C)c1 | – | – | – | – | ? | –
CCOC(=O)CSC1=NC(=O)CS1 | – | – | – | 79µM | 32µM | –
O=C(Cc1ccccc1)Nc1nnc(-c2ccco2)s1 | – | – | – | – | ? | –
O=C(/C=C/c1ccccc1)C1=C(O)C(=O)N(CCO)C1c1ccc2c(c1)OCO2 (configuration not stated) | – | – | – | – | ? | –
C/C=C/C=C/C(=O)N1CC2(CC(c3cccc(NC(=O)/C=C/C)c3)=NO2)C[C@@H]1C(N)=O (some centres not stated) | – | – | – | 28.2µM | · | –
Cc1c(Cl)cccc1NC(CC(=O)c1ccccc1)C(=O)OCC(=O)c1cccs1 (configuration not stated) | – | – | · | 8.9µM | – | –
CN(Cc1ccccc1)Cc1ccccc1 | · | · | · | – | · | ·
Cc1ccc(Cl)cc1NC(=O)CSC(N)=O | – | – | – | ? | 1.58µM | –
COc1ccc2c(C)cc(C)nc2n1 | – | – | –[14.2 µM] | – | –[13.5 µM] | –
O=C1CCCN1Cc1ccccc1 | · | · | · | – | · | –
